Compound activity deposited in PubChem by National Center for Advancing Translational Sciences (NCATS).
The entries come from a sample that favours hits as a whole.
ALOX12 inh – inhibitors of human 12S-lipoxygenase ALOX12; P18054; purified 12hLO, xylenol orange hydroperoxide absorbance; Potency, µM (highest dose often 108 µM), without a hit: top-dose activity change, negative = inhibition, actives largely listed as inhibitors; actives 1.1% (n = 580,000); AID 1671190; note: potency is the fitted concentration of half-maximal effect
Target sequence (P18054 whole entry, looked up): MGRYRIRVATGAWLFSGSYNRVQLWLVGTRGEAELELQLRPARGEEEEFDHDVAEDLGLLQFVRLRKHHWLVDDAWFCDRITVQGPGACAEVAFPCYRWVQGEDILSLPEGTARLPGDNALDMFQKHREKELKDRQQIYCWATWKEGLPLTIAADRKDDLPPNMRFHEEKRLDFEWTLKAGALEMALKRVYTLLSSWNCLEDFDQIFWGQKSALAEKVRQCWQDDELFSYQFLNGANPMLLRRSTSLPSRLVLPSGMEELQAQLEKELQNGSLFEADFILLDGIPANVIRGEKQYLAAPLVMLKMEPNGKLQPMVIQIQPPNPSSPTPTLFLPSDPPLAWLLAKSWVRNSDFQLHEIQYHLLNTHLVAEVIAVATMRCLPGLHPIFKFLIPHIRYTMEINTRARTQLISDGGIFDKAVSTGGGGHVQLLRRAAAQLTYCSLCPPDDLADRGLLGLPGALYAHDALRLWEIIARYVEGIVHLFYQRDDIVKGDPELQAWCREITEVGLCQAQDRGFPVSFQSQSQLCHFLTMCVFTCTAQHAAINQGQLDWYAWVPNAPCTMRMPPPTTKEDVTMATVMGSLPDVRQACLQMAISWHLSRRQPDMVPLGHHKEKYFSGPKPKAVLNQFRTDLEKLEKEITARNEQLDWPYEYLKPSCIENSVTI
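Hydroperoxide product was detected by ferrous iron/xylenol orange as the 573 to 405 nm absorbance ratio. Arachidonic acid at 40 uM (final) was turned over for 30 min at room temperature by 150 nM human 12hLO, pH 7.0 Hepes buffer, after 15 min compound preincubation.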
IL-1B inflam inh – inhibitors of inflammasome signaling (IL-1 beta secretion); AID 743279; activity change, % at 57.5 µM; THP-1 LPS/ATP IL-1B secretion, AlphaLISA, 16 h; hits give low values; actives 4.7% (n = 360,000); in the data active = activity change below about -50%; inconclusive = mostly about -30% to -49%
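THP-1 cells pretreated 1 hr with compounds (up to 57.5 uM final), then stimulated with LPS (250 ng/mL final) plus ATP (1.25 mM final); secreted IL-1B measured by AlphaLISA after 16 hr, decreased signal indicating inhibition.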
HT1080 IDH1KD tx – HT-1080 IDH1 knockdown cell toxicity (counter line); actives 2% (n = 360,000); HT-1080 IDH1 knockdown viability, ATP luminescence, 48 h; AID 686971; Potency, µM (series often up to 46.1 µM), for the others: at the highest dose activity, negative = toxicity, hits mostly cytotoxic;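 note: potency is the fitted concentration of half-maximal effect; 0% = DMSO wells and -100% = cell-free medium wells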
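Knockdown cells (IDH1KD HT-1080) received compounds 2 h after plating at 750 cells/well and were kept 48 h at 37 °C in 5% FBS RPMI. A CellTiter-Glo luminescence read gave % activity for curve fitting.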
DT40 TDP1 CPT – growth inhibition of DT40 Tdp1-/-;hTDP1 cells with camptothecin (screen for TDP1 inhibitors); chicken DT40 Tdp1-/-;hTDP1 cells + 20 nM CPT, ATP luminescence, 48 h; Potency, µM (titrated, usually from 46.2 µM), for the others: at the top dose activity change, negative = growth inhibition, most hits filed as inhibitors; actives 12% (n = 420,000); AID 686979; note: potency is the fitted concentration of half-maximal effect; nearly all actives have a fitted effect of over 55% in size
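Cell growth measured by CellTiter-Glo luminescence after a minimum 48 h, 37 C compound exposure with 20 nM CPT in Tdp1-knockout DT40 cells stably expressing hTDP1, seeded 400/well; qHTS titration format.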
HT1080-NT tox – kills 2HG-producing HT-1080-NT fibrosarcoma cells. HT-1080-NT fibrosarcoma viability, CellTiter-Glo ATP luminescence, 48 h. Potency, µM (series often up to 46.1 µM), inactives show top-dose activity, negative = less viability, hits mostly cytotoxic. actives 1.6% (n = 360,000). AID 686970;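 note: NT is the 2HG producing partner of a matched IDH1 knockdown line; potency is the fitted concentration of half-maximal effect; 0% = DMSO-treated cells and -100% = media-only wells without cells; nearly all actives have a fitted effect of over 55% in size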
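Compounds were tested in concentration-response format on HT-1080-NT cells for 48 hours at 37 degrees C. Cell viability came from CellTiter-Glo luminescence; curves were classified by r2, response magnitude and activity.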
DT40 TDP1 no CPT – qHTS for Inhibitors of human tyrosyl-DNA phosphodiesterase 1 (TDP1): qHTS in cells in absence of CPT; DT40 Tdp1-/- hTDP1 cells, no CPT, ATP luminescence, 48 h; Potency, µM (series often up to 46.2 µM), for inactives: at the highest dose activity change, negative = growth inhibition, usual class: inhibitors; actives 15% (n = 420,000); AID 686978, 2013; note: potency is the fitted concentration of half-maximal effect; nearly all actives have a fitted effect of over 55% in size
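Camptothecin absent (DMSO only). Human TDP1-complemented DT40 knockout cells, 400 cells/well, 37 °C for minimum 48 hr; ATP measured via CellTiter-Glo, 30 min dark incubation, luminescence.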
An asterisk follows results filed as active; u = inconclusive; x = no result given; [ ] = remark or other dose. Unless noted, calls come from the whole dose curve; as a rule, active = well fitted curve in the direction sought with a large enough effect; inconclusive = small, poorly fitted or top-dose-only effect, or another doubt; inactive = no such curve, though single readings can be large; an effect the other way counts as inactive or inconclusive. Unless noted, % is set by controls: 0 for no effect and ±100 for the full control effect.

SMILES	ALOX12 inh	IL-1B inflam inh	HT1080 IDH1KD tx	DT40 TDP1 CPT	HT1080-NT tox	DT40 TDP1 no CPT
CCCn1cnc2cc(NCc3ccc(Br)cc3)ccc21	-17%	-83*	-15%	u	-10%	u
Cc1cccc(C(=O)N/N=C/c2ccc(OCC(=O)N3CCCCC3)cc2)c1	10%	10	-2%	u	1%	2%
COc1cc([N+](=O)[O-])ccc1NC(=O)CC1SC(=Nc2ccc(F)cc2)N(CCC2=CCCCC2)C1=O (centres undefined)	-12%	-4	-4%	16µM*	-1%	15µM*
COC(=O)C(Cc1ccccc1)NC(=S)NC(=O)c1ccccc1 (centres undefined)	u	9	-2%	u	-14%	18µM*
O=C1C2C3c4ccccc4C(c4ccccc43)C2C(=O)N1c1ccncc1 (centres undefined)	-1%	28	-1%	21µM*	5%	16µM*
CC(CCc1ccccc1)NC(=O)C12CC3CC(CC(C3)C1)C2 (centres undefined)	46%	x	x	x	x	x
CC(C)C(NC(=O)c1ccccn1)C(=O)O (centres undefined)	8%	x	x	x	x	x
COc1cccc(S(=O)(=O)Nc2ccc3c(c2)[C@H]2C[C@H](CC(=O)N[C@@H](C)c4ccccc4)O[C@H](CO)[C@H]2O3)c1	u	-15	-1%	u	-10%	15µM*
NC(=O)c1ccccc1NC(=O)CSc1nc2c(c(=O)[nH]1)CCCC2	12%	20	16µM*	u	12µM*	u
CCSCCc1nnc(NC(=O)Nc2cccc(C(F)(F)F)c2)s1	-4%	-69*	u	4.1µM*	u	2.3µM*
Cc1ccc(C)c(CN2CCCN(C(=O)Cn3ncc4c3-c3ccccc3OC4)C2)c1	95%	-12	-13%	13µM*	-25%	16µM*
CCN(CCCNC(=O)c1cc2c(=O)[nH]c3ccc(C)cc3c2s1)c1ccc(C)cc1	4%	x	x	u	x	u
CCOC(=O)NC(NC(=S)Nc1ccccc1OC)C(Cl)(Cl)Cl (centres undefined)	-17%	0	-2%	-10%	-3%	-23%
CCCn1nc(C(=O)Nc2ccc(OCCN(CC)CC)cc2)c2ccccc2c1=O	56%	x	x	x	x	x
Fc1ccc(CN2C3=NCCCN3c3ccccc32)cc1	-6%	-18	1%	u	0%	u
CCCNCc1ccc(-c2ccc(Br)cc2)o1	-29%	x	x	x	x	x
Cc1ccc(S(=O)(=O)NN=CC=CC=NNS(=O)(=O)c2ccc(C)cc2)cc1	4µM*	-4	6%	u	14%	u
CCOc1ccccc1CNC(=O)c1ccc2c(c1)N(CC)CCS2	-11%	-23	-2%	15µM*	-3%	9.2µM*
CC(C)NC(=O)CC(c1ccc(F)cc1)N1Cc2ccccc2C1=O (centres undefined)	30%	x	x	x	x	x
Cc1nc2c(-c3ccccc3)cnn2c(N)c1-c1ccccc1	21%	-78*	u	-28%	u	u
CCOC(=O)c1c(NC(C)=O)sc2c1CCC(C=O)=C2Sc1ccccc1	u	-100*	7.1µM*	6.5µM*	14µM*	6.5µM*
CC(CNC(=O)c1cc2ccccc2oc1=O)N(C)c1ccccc1 (centres undefined)	-28%	x	x	x	x	x
CCOC1CCCc2oc(-c3ccsc3)c(-c3cnc(OC)nc3)c21 (centres undefined)	u	-10	-3%	u	0%	23µM*
Fc1ccc(-c2cc(C3CCNCC3)[nH]n2)cc1	5%	x	x	x	x	x
CC(C)CCNC(=S)NN	-3%	x	x	x	x	x
SMILES	ALOX12 inh	IL-1B inflam inh	HT1080 IDH1KD tx	DT40 TDP1 CPT	HT1080-NT tox	DT40 TDP1 no CPT
CC(c1ccccc1)n1c(-c2ccccc2)n[nH]c1=S (centres undefined)	x	x	x	-17%	x	-30%
Cc1nc(Nc2ccncc2)c2oc3ccccc3c2n1	-1%	-93*	13µM*	10µM*	-15%[9.24 µM]	12µM*
COc1ccc(Cl)cc1-c1cc(C(=O)NCc2ccc(F)cc2)[nH]n1	-1%	-17	u	6.5µM*	-28%	8.2µM*
CCCC1c2nccn2CCCN1C(=O)c1cc(C)no1 (centres undefined)	34%	x	x	x	x	x
CN1CCN(c2ccc(Cl)cc2NC(=O)c2ccc(S(=O)(=O)N3CCCCCC3)cc2)CC1	0%	0	-10%	u	-1%	16µM*
Cc1ccc2c(COC(=O)c3ccc(C)s3)cc(=O)oc2c1	2%	x	x	x	x	x
COc1ccc(-c2csc3nc(C)n(-n4cccc4)c(=O)c23)cc1OC	-10%	21	-14%	16µM*	-5%	23µM*
N#CC(C(=O)NCCc1ccccc1)c1nc2ccccc2nc1N1CCOCC1 (centres undefined)	449%	-8	11%	16µM*	19%	u
COc1ccc(S(=O)(=O)c2cc3ccc(OC)cc3oc2=O)cc1	-13%	x	x	x	x	x
O=C(Cc1ccc(N2CCCC2=O)cc1)N1CCN(C(=O)C2CC2)CC1	12%	x	x	x	x	x
C=CCNC(=O)C(NC(=O)c1ccc2c(c1)OCO2)C1CCN(C(=O)c2cccc(F)c2)CC1 (centres undefined)	36%	x	x	x	x	x
CCC/C=C/c1ccc(CN2C(C(C)C)C(=O)N(Cc3cn(CC4CCCCC4)nn3)CCS2(=O)=O)cc1 (centres undefined)	0%	-12	u	16µM*	u	12µM*
COC(=O)c1c(NC(=O)/C=C/C(=O)O)sc(C)c1-c1ccc(C(C)C)cc1	-1%	-101*	u	4.6µM*	u	21µM*
Cc1ccc2c(C)c(C(=O)Nc3nc(-c4ccc(C)s4)ns3)oc2c1	-26%	x	x	x	x	x
O=[N+]([O-])C(=C(Sc1ccccc1)Sc1ccccc1)/C(Cl)=C(/Cl)Br	-1%	x	x	x	x	x
CCOCCCNc1oc(-c2ccc(S(=O)(=O)N3CCCC3)cc2)nc1C#N	7%	x	x	x	x	x
O=C(CO)NC1CC(=O)N(Cc2ccccc2C(F)(F)F)C1 (centres undefined)	65%	x	x	x	x	x
O=C(c1ccccc1)N(CCCl)C(=O)N(CCCl)C(=O)c1ccccc1	10µM*	-3	8%	u	-1%	u
